# Assay results reported in PubChem BioAssay AID485341 (National Center for Advancing Translational Sciences (NCATS), 2010).
# About 1,700 (0.52%) of roughly 330,000 compounds were called active. Calls come from the whole dose curve; as a rule, active = well fitted inhibition curve with a large enough effect; inconclusive = small, poorly fitted or top-dose-only effect; inactive = no such curve, though single readings can be large or run the other way. The list comes from a sample in which actives are over-represented; it also holds similar structures and randomly drawn compounds. Entries that show only a call come without a potency.
# Target: Beta-lactamase (Escherichia coli (strain K12)) (UniProt P00811)
# Assay: qHTS Inhibitors of AmpC Beta-Lactamase (assay without detergent); note: nearly all actives have a fitted effect of over 20% in size
# Details: AmpC nitrocefin hydrolysis, absorbance 480 nm, 0.0001% Triton; series mostly up to 57.1 µM
# In short: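 AmpC (5.3 nM in the dispensed reagent) in 20 mM phosphate pH 7.0 with 0.01% (detergent screen) or 0.0001% Triton X-100 was preincubated with compounds for 15 min at room temperature. Nitrocefin was then added from an 800 uM solution, and hydrolysis was followed at 480 nm.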
# Potency is the fitted concentration of half-maximal effect.
# Beta-lactamase (Escherichia coli (strain K12)), sequence (P00811 whole entry, looked up): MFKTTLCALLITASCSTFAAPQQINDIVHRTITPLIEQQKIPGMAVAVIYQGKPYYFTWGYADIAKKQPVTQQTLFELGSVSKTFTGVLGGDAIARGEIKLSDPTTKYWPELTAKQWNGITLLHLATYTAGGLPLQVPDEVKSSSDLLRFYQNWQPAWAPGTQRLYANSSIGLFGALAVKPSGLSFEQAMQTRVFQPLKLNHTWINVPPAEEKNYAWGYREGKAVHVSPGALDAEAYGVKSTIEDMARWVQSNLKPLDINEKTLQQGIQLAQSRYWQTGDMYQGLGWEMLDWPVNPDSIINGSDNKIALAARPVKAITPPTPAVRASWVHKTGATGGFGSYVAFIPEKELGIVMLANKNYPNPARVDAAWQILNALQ
SMILES,Potency,"activity change, negative = inhibition"
CN1C(=O)C(CC(N)=O)N(NC(=O)c2ccc(Cl)cc2)C1=S (centres undefined),inactive,–
CC(C)Cn1c(CN(Cc2ccccc2)Cc2ccccc2)nc2c1c(=O)n(C)c(=O)n2C,3.55 µM (active),–
Cc1ccc(C(=O)N/C(=C\c2ccco2)C(=O)NC2CCS(=O)(=O)C2)cc1 (centres undefined),inactive,–
O=C(CSc1nnc(-c2c[nH]c3ccccc23)n1-c1ccc(F)cc1)NCc1ccco1,inactive,–
CCOc1c2ccc(C(=O)NCc3ccc4c(c3)OCO4)cc2nn1C,0.316 µM (active),–
CCN(CC)S(=O)(=O)c1ccc(CNC(=O)CN2C(=O)NC3(CCc4ccccc43)C2=O)cc1 (centres undefined),inactive,–
CN(C)c1ccc(C(CNC(=O)c2ccc(F)cc2)c2c[nH]c3ccccc23)cc1 (centres undefined),14.1 µM (active),–
CN(C)CCN(Cc1ccccc1)S(=O)(=O)c1csc(C(N)=O)c1,inactive,–
O=C(OCC1O[C@@H](OC(=O)c2cc(O)c(O)c(O)c2)[C@@H](OC(=O)c2cc(O)c(O)c(O)c2)[C@@H](OC(=O)c2cc(O)c(O)c(O)c2)[C@@H]1OC(=O)c1cc(O)c(O)c(O)c1)c1cc(O)c(O)c(O)c1 (some centres undefined),1 µM (active),–
COC(=O)c1ccc(COc2ccc(C#N)cc2)o1,inactive,–
Cc1nn(Cc2ccc(F)cc2)c(C)c1NC(=O)c1noc2c1CCc1ccccc1-2,11.2 µM (active),–
Cn1c(O)c(C=Nc2ccc3c(c2)CCC3)c(=O)n(C)c1=O,inactive,–
CC(=O)Nc1ccc(S(=O)(=O)Nc2ccc(-c3ccc4nnc(C)n4n3)cc2)cc1,inactive,–
N#CCC(=O)N/N=C/c1cn(Cc2ccc3ccccc3c2)c2ccccc12,inactive,–
O=S(=O)(NCc1ccco1)c1cnc(Cl)c(Cl)c1,inactive,–
COc1ccc(-n2c(SCC(=O)NCc3cccs3)nnc2-c2ccoc2C)cc1,inactive,–
CC[C@]12c3[nH]c4ccc(Cl)cc4c3CCN1C(=O)[C@@H](CC(=O)NCCN1CCOCC1)C[C@@H]2C(=O)N1CCN(C(=O)C2CC2)CC1,inactive,–
Cn1cccc1/C=C1\SC(=S)N(NC(=O)c2ccc(Cl)cc2)C1=O,inactive,–
CCOC(=O)Cn1c2c(c(-c3ccccc3OC)cc1=O)CCCC2,inactive,–
CN(C)Cc1c(O)ccc2c(=O)c(-c3ccccc3Cl)coc12,inactive,–
Cc1cc(C(=O)COC(=O)C2CC2)c(C)n1-c1ccc(F)cc1,–,-17.5% [at 11.4 µM] (inactive)
COc1cccc2c1OCC1COc3c(c(=O)n(C)c(=O)n3C)C21 (centres undefined),inactive,–
CCc1ccc(CN(C)C(C)C(=O)Nc2ccc(S(=O)(=O)N3CCCC3)cc2)cc1 (centres undefined),inactive,–
CC(C)n1c(=O)c(C=Nc2ccc(Br)cc2)c(O)n(Cc2ccco2)c1=O,14.1 µM (active),–
Cc1cccc(C(C)C)c1NC(=O)COC(=O)C1CC(=O)N(Cc2ccccc2)C1 (centres undefined),inactive,–
Cc1cc(Nc2cccc(F)c2)n2ncnc2n1,inactive,–
C=CC1=C(C(=O)O)N2C(=O)[C@@H](NC(=O)/C(=N\OCC(=O)O)c3csc(N)n3)[C@H]2SC1,2 µM (active),–

SMILES,Potency,"activity change, negative = inhibition"
CNC[C@H]1Oc2c(NC(=O)C3CCCCC3)cccc2C(=O)N([C@H](C)CO)C[C@@H]1C,inactive,–
N#C/C(=C(/O)COC(=O)COc1ccc(Cl)cc1)c1nc2ccccc2[nH]1,11.2 µM (active),–
Cc1cc(=O)oc(C)c1C(=O)Nc1cnc2ccccc2c1,inactive,–
CC(C)CC(=O)N1CCN(Cc2cccc(Cl)c2)CC1,inactive,–
CCn1c(SCC(=O)Nc2ccc(OC)c(OC)c2)nnc1-c1c[nH]c2ccccc12,0.631 µM (active),–
O=C(O)c1ccc(/C=C2\SC(=S)N(NC(=O)c3ccc(Br)cc3)C2=O)cc1,inactive,–
NS(=O)(=O)c1ccc(CNC(=O)c2cccc(Oc3ccccc3)c2)cc1,inactive,–
N/C(=N\S(=O)(=O)c1ccc(Cl)cc1)N1CCOCC1,inactive,–
O=C(Cc1ccccc1)NCC1OCCc2ccccc21 (centres undefined),inactive,–
COc1ccc(C2CC(c3ccc(C)cc3)Nc3ncnn32)cc1 (centres undefined),inactive,–
CCOC(=O)/C(=N\Nc1cc(Cl)ccc1Cl)N1CCN(C)CC1,inactive,–
CCOC1CS(=O)(=O)CC1OCC (centres undefined),inactive,–
Nc1c(N(CCCO)C(=O)C2CCCC2)c(=O)[nH]c(=O)n1Cc1ccccc1,inactive,–
C[C@H](NC(=O)c1ccccc1)C(=O)OCC(=O)c1c[nH]c2ccccc12,inactive,–
N#CCC(=O)Nc1ccc(C(=O)OCC(=O)Nc2sc3c(c2C#N)CCCC3)cc1,14.1 µM (active),–
O=C(CCCn1c(=O)oc2ccccc21)Nc1cccnc1,inactive,–
Cc1cccc(C)c1NC(=O)CS(=O)CC(=O)N1CCN(c2ccccc2)CC1 (centres undefined),inactive,–
CCSc1nc2sc3c(c2c(=O)[nH]1)CC(C)(C)OC3,inactive,–
Cc1ccc(N2C(=O)C3N=NN(CC(=O)N4N=C(c5cccc6ccccc56)CC4c4ccccc4)C3C2=O)cc1 (centres undefined),inactive,–
COC(=O)[C@@H]1CC(O)CN1C(=O)C12CC3CC(CC(C3)C1)C2 (some centres undefined),inactive,–
CC(C)c1nc2sc3c(c2c(=O)n1N)CC(C)(C)OC3,inactive,–
Cc1csc(=O)n1CC(=O)Nc1ccc(S(C)(=O)=O)cc1,inactive,–
CCOc1ccc2[nH]c(C(=O)N/N=C/c3cccc(OC)c3OC)cc2c1,inactive,–
COc1cccc(CNC(=O)C2CCN(S(=O)(=O)c3cccc4cccnc34)CC2)c1,inactive,–
Cc1ccc(CCC(=O)Nc2ncc(Cc3cc(Cl)ccc3Cl)s2)o1,20 µM (active),–
O=C(O)C1CCCN(S(=O)(=O)c2cccc3cccnc23)C1 (centres undefined),inactive,–
CCCCCn1c(SCCC(C)C)nc2c1c(=O)[nH]c(=O)n2C,inactive,–
